# PostGolgi ctrl – yeast control strain growth, post-Golgi counter-screen; efflux-deficient yeast background strain, growth absorbance A615, 16 h; inhibition, % at 10 µM; 98,000 tested, 5% active; AID 738
# CYP2C19 act – cytochrome P450 2C19 (human) activation; P33261; recombinant CYP2C19, luciferin-H EGE luminescence; stronger effect = higher value; 0 = fully inhibited enzyme, 1 = untreated enzyme; activation factor at 5 µM; 96,000 tested, under 10 active;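 active = activation factor of at least 2 at 5 µM in the primary screen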;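 note: 0 = wells with 2.5 mM tranylcypromine and 1 = vehicle-only wells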
# CYP2C9 inh – blocks human cytochrome P450 2C9 | 96,000 tested, 20% active | AID 777 | CYP2C9 Supersomes, luciferin-H conversion, luminescence | inhibition, % at 5 µM | P11712;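 active = blocking of liver enzyme CYP2C9 beyond about 50% at 5 µM, limit read from the data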
# Target sequence (P11712 whole entry, looked up): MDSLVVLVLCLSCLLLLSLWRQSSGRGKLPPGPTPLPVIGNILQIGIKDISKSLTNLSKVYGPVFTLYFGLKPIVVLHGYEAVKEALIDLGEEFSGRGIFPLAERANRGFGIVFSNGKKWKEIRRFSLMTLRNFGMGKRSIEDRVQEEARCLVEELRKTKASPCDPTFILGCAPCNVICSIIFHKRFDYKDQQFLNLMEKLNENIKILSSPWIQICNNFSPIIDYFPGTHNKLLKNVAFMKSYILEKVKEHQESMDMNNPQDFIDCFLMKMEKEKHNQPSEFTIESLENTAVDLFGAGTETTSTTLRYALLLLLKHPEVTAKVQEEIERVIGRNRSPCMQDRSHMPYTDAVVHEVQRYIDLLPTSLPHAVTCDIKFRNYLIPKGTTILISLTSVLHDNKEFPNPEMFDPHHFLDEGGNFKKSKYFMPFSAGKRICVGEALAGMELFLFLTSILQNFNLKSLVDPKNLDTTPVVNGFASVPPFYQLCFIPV
# PostGolgi yeast – growth inhibition of a yeast mutant, post-Golgi transport screen; post-Golgi transport phenotypic cell assay; inhibition, % at 10 µM; 98,000 tested, 0.9% active; AID 739;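 note: yeast cells grown in 1536-well plates; yeast grown about 18 h at 30C before absorbance read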
# CYP2C19 inh – inhibitors of human CYP2C19 | 96,000 tested, 21% active | AID 778 | inhibition, % at 5 µM | CYP2C19 Supersomes, luciferin-H EGE luminescence, 30 min;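 active = CYP2C19 inhibition above a set limit at 5 µM in the primary screen, cut at about 50% in these data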;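 note: plate controls were negative control wells for no effect and 2.5 mM tranylcypromine positive control for full effect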
# CYP2C9 act – increases human cytochrome P450 2C9 activity; 96,000 tested, 1.4% active; activation factor at 5 µM; P11712; recombinant CYP2C9, luciferin-H conversion, luminescence; stronger effect = higher value; factor 1 = untreated enzyme, 0 = blocked;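 active = activation factor of 2 or more for CYP2C9 at a 5 µM dose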;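 note: 0 = sulfaphenazole-blocked wells and 1 = vehicle-only wells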
# The depositor's hits bear a star; . = not tested or not shown. This is a sample that favours compounds with a hit; in the whole collection about 32% have one here. Cut-off read from the data, not from the text of the source, unless noted: active = inhibition above about 30%; inactive = the rest.
SMILES,PostGolgi ctrl,CYP2C19 act,CYP2C9 inh,PostGolgi yeast,CYP2C19 inh,CYP2C9 act
N#Cc1cnn2c1nc(N1CCCCC1)c1ccccc12,13,1,13,2,-3,0.9
CCOC(=O)c1c(C)c(C(=O)NCC2CCCO2)c(C)n1C (stereo unspecified),4,0.9,-65,-8,7,1.6
O=C(COc1cccc(C(F)(F)F)c1)Nc1ccc(S(=O)(=O)N2CCCC2)cc1,8,1.1,-4,-10,-13,1
COc1ccccc1N1CCN(/N=C/c2c(C)nn(-c3ccccc3)c2C)CC1,5,0.8,16,-2,21,0.8
O=C(CSc1ccc2nnc(-c3ccccn3)n2n1)Nc1ccc2c(c1)OCO2,-2,1,31,-5,2,0.7
O=C1CC(C(=O)Nc2nccs2)C(c2ccccc2)O1 (stereo unspecified),.,0.1,60*,.,87*,0.4
CCN(CC)c1ccc(C2N(C(=O)N3CCOCC3)CCN2S(=O)(=O)c2ccc(C)cc2)cc1 (stereo unspecified),0,0.7,44,6,26,0.6
COC(=O)c1cc(=O)n(CCc2ccc(OC)cc2)c(=Nc2ccc(F)c(Cl)c2)s1,12,0.7,56*,-1,28,0.4
COc1ccc(N2CCN(C(=O)CSc3ccccc3)CC2)cc1,13,1,11,-12,4,0.9
Cc1cc(NC(=O)CSc2ccc3nnc(-c4cccnc4)n3n2)no1,1,0.9,39,2,14,0.6
CCCc1oc2c(c(=O)c1CC)C(=O)CC(C)(C)C2,6,0.6,22,2,41,0.8
O=C(CCN1c2ccccc2Sc2ccccc21)OCc1nnc(-c2ccccc2)o1,10,0,95*,0,96*,0
CCN(CC)c1ccc(/C=C2/C(=O)N(c3ccc([N+](=O)[O-])cc3)N=C2N2CCOCC2)cc1,34*,1,0,-2,-3,1
COC(=O)c1cc(=O)n(Cc2cccs2)c(=NCc2cccs2)s1,31*,0.9,7,9,5,0.9
Cc1cccc(S(=O)(=O)Nc2cccc3c2C(=O)c2ccccc2-3)c1,23,1,59*,1,-1,0.4
COc1nc(-c2ccncc2)nc2ccccc12,10,0.3,72*,4,74*,0.3
Cc1cc(N2C(=O)C3C4C=CC(C4)C3C2=O)ccc1Br (stereo unspecified),5,0.3,24,1,73*,0.8
CCCC(=O)Nc1cccc(NC(=O)CN2CCN(c3ccccc3OC)CC2)c1,4,0.1,77*,-2,88*,0.2
c1ccc(-n2nnnc2SCCCSc2nc3ccccc3s2)cc1,10,0.5,35,-13,47,0.6
Cc1cccc(NC(=O)CC2SC(=NC3CCCCC3)NC2=O)c1 (stereo unspecified),0,0.7,66*,11,27,0.3
CCOc1ccc2c(=O)c(Oc3ccccc3OCC)coc2c1,-3,0.3,-105,-1,74*,2.1*
CCOc1ccc(NC(=O)CCNS(=O)(=O)c2cccs2)cc1,0,0.3,-46,14,66*,1.5
COC(=O)c1ccccc1NC(=O)N1c2ccccc2CC1C (stereo unspecified),48*,0.9,22,-3,12,0.8
CCOC(=O)c1c(C)c(C(=O)NCCOC)c(C)n1CC,-6,0.8,-2,4,21,1
O=C(c1ccc([N+](=O)[O-])cc1)N(Cc1ccc(Br)cc1)N1C(=O)CCCC1=O,6,0.3,27,4,73*,0.7
SMILES,PostGolgi ctrl,CYP2C19 act,CYP2C9 inh,PostGolgi yeast,CYP2C19 inh,CYP2C9 act
CCOC(=O)c1c(C)nc(-c2ccccc2)nc1N,1,0.2,67*,23,82*,0.3
O=C1C2C3C=CC(C3)C2C(=O)N1c1ccncc1 (stereo unspecified),1,0.8,28,0,15,0.7
COc1cccc(OC)c1C(=O)NN1CCCCC1,2,1,-13,9,-4,1.1
CCOC(=O)C1CCCN(C(=O)c2cn(CC)c3ccc(S(=O)(=O)N4CCCC4)cc3c2=O)C1 (stereo unspecified),14,1,11,-4,5,0.9
O=C(CN1CCC(C(O)(c2ccccc2)c2ccccc2)CC1)Nc1ccccc1,-3,0.9,78*,15,9,0.2
O=C(NCc1ccccn1)C1CCCN(S(=O)(=O)c2cccc3nsnc23)C1 (stereo unspecified),13,1.1,-3,14,-13,1
N#CCSc1nnc(C2CCCCC2)n1-c1ccccc1,12,1,0,-1,1,1
CCOc1ccc(NC2=NCCC(=O)N2Cc2cccs2)cc1,3,0.5,56*,-1,50*,0.4
CCn1cc(S(=O)(=O)CC(=O)NC2CCCCC2)c2ccccc21,42*,0.7,3,9,32,1
CCOC(=O)C1CCN(Cc2oc(CO)cc(=O)c2O)CC1,-7,0.9,5,8,14,1
CCC(=O)Nc1ccc(C(=O)OCC(=O)c2ccc(C)c([N+](=O)[O-])c2)cc1,9,1.1,-20,-11,-7,1.2
COc1ccccc1NC(=O)CC1COc2ccccc2O1 (stereo unspecified),9,0.4,-21,4,64*,1.2
CCOC(=O)c1ccc(N(CC(=O)NC2CCCC2)C(=O)CNC(=O)c2ccco2)cc1,10,0.7,41,-7,26,0.6
COCCN1Cc2cccc(C(=O)Nc3cccc(OC)c3)c2C1=O,5,0.6,47,-3,36,0.5
COc1ccc(C(=O)COC(=O)CN2C(=O)NC(C)(C)C2=O)cc1OC,-8,1,-7,12,3,1.1
O=C(Cc1ccccc1)Nn1cnc2ccccc21,11,0.7,36,-1,33,0.6
CCCCn1c(-c2csc3c2CCC(C)C3)n[nH]c1=S (stereo unspecified),42*,0.7,47,-3,26,0.5
Cc1cc(NC(=O)CN2CCN(S(=O)(=O)c3ccc4ccccc4c3)CC2)no1,7,1,-64,-4,0,1.6
CCOC(=O)C1=C(CN2CCOCC2)NC(=O)NC1c1cc(C)ccc1C (stereo unspecified),14,0.8,26,0,23,0.7
O=C(O)c1ccc(-n2nnnc2Oc2cccc3cccnc23)cc1,1,1.1,-2,24,-12,1
CCOC(=O)N1CCN(C(=O)CS(=O)(=O)c2cn(Cc3ccccc3Cl)c3ccccc23)CC1,15,0.9,30,-12,14,0.7
c1ccc(Cc2nc3ccccc3n2Cc2ccccc2)cc1,19,0.6,92*,-2,36,0.1
CC(C)N=Cc1c(O)[nH]c2ccccc12,0,0.9,54*,16,5,0.5

# From PubChem BioAssay
